Calls of active or inactive are those of the source.

Assay [1] deals with Plasmodium falciparum Sir2 (PF13_0152, Sir2A). Nature of the assay: Plasmodium falciparum Sir2A binding compounds – biochemical, small-molecule microarray, 635 nm fluorescence, primary screen (AID 1098).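 Note: score merges spot fluorescence intensity with its signal-to-noise ratio.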 The settings on record: fluorescence 635 nm, higher = more signal.
Assay [2] in a line: probe aDKK1 binding to arrayed compounds – biochemical, biotinylated probe, 635/667 nm fluorescence, primary screen (AID 1099).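 Note: score merges 667nm spot fluorescence with signal to noise across triplicate slides.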 Particulars: small-molecule microarray, higher = more signal.
A short description of assay [3]: probe aCHRDL2 binding to arrayed compounds – biochemical, biotinylated probe, 635/667 nm fluorescence, primary screen (AID 1100). Particulars: small-molecule microarray, higher = more signal.
Assay [4] can be described thus: change in splice reporter luminescence, either direction, cell-based, HEK293, spliceosome inhibition project, primary screen (AID 1101).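 Note: HEK293 cells carrying a splicing-competent luciferase reporter gene; test concentration not given here.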 Particulars: HEK293 splicing luciferase reporter, 24 h, higher = more signal, called active from +8 up or from −8 down. For orientation: In a reporter assay the amount or activity of a reporter protein is the signal.
The target in assay [5] is Fibroblast growth factor 10 (Homo sapiens) (UniProt O15520). Nature of the assay: compounds binding fibroblast growth factor 10 – biochemical, small-molecule microarray, 635 nm fluorescence, primary screen (AID 1102). The settings on record: FGF10 binding, fluorescence 635 nm, higher = more signal.
The subject of assay [6] is glycogen synthase kinase-3 (GSK3A per assay name; protocol says GSK3B). The experiment in a line: compounds binding glycogen synthase kinase-3 – biochemical, small-molecule microarray, 635 nm fluorescence, GSK3A, primary screen (AID 1103). Note: the record names both GSK3A and GSK3B. The settings on record: fluorescence 635 nm, higher = more signal.
Assay [7] addresses Epidermal growth factor receptor (Homo sapiens) (UniProt P00533). The experiment in a line: compounds binding epidermal growth factor receptor – biochemical, small-molecule microarray, 635 nm fluorescence, primary screen (AID 1104).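 Note: score merges 667 nm emission intensity with spot signal to noise over triplicate slides.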 Particulars: EGFR binding, higher = more signal.
In assay [8] the target is Follistatin-related protein 3 (Homo sapiens) (UniProt O95633). Nature of the assay: compounds binding follistatin-related protein 3 – biochemical, small-molecule microarray, 635 nm fluorescence, primary screen (AID 1105).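 Note: score merges emission near 667 nm and signal to noise per printed spot across three slides.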 Particulars: FSTL3 binding, higher = more signal.
Assay [9] concerns the target Dickkopf-related protein 1 (Homo sapiens) (UniProt O94907). Nature of the assay: small molecules binding DKK1 protein – biochemical, small-molecule microarray, 635 nm fluorescence scan, primary screen (AID 1106).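 Note: score merges emission near 667 nm with signal to noise over three replicate slides.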 The settings on record: higher = more signal.
Assay [10] relates to Inhibin beta A chain (activin A). Nature of the assay: small molecules binding activin A – biochemical, small-molecule microarray, 635 nm fluorescence scan, primary screen (AID 1107).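 Note: mouse activin A protein probed at 4.33 µg/mL on printed slides; score merges bound-protein fluorescence near 667 nm with spot signal-to-noise.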 The settings on record: INHBA, higher = more signal.
The test system of assay [11] is Human papillomavirus type 1a protein E7 (residues 44-93). Nature of the assay: small molecules binding HPV E7 44-93 – biochemical, small-molecule microarray, residues 44-93, 635 nm fluorescence, primary screen (AID 1108).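 Note: E7 fragment applied at 1 µg/mL in TBST for 1 h at 4 C; score combines spot fluorescence with its signal to noise ratio.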 Particulars: fluorescence 635 nm, higher = more signal.
Assay [12] can be described thus: hepatitis C replication reporter changes, two-sided – Huh7 cells, luciferase reporter, HCV replication inhibitor project, primary screen (AID 1109).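 Note: huh7 hepatoma cells harbouring a luciferase neomycin HCV replicon reporter; luciferase luminescence as measure of HCV replicon replication; test concentration not given here.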 Particulars: Huh7 HCV replicon luciferase reporter, 48 h; higher = more signal.
In assay [13] the target is Left-right determination factor 2 (Homo sapiens) (UniProt O00292). Nature of the assay: small molecules binding LEFTY2 protein – biochemical, small-molecule microarray, 635 nm fluorescence scan, primary screen (AID 1110). Particulars: higher = more signal.
Assay [14] deals with Calmodulin-1 (Homo sapiens) (UniProt P0DP23). The experiment in a line: small molecules binding calmodulin-1 with EGTA – biochemical, small-molecule microarray, Cy5-labelled CALM1, profiling panel (AID 1111).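 Note: labelled calmodulin applied in Tris saline Tween buffer holding calcium plus EGTA and DTT.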 Particulars: Cy5-CALM1 binding fluorescence, higher = more signal.
Assay [15] shares this target. The experiment in a line: small molecules binding Ca-loaded calmodulin-1 – biochemical, small-molecule microarray, Cy5-labelled CALM1, plus calcium, artefact control for SMM control-protein annotation, profiling panel (AID 1112).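 Note: score merges spot fluorescence with signal to noise from triplicate slides.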 The settings on record: Cy5-CALM1 binding fluorescence, higher = more signal.
A short description of assay [16]: probe aWnt5a binding to arrayed compounds – biochemical, biotinylated probe, 635/667 nm fluorescence, primary screen (AID 1113).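 Note: score merges 667 nm fluorescence intensity with signal-to-noise per printed feature.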 Particulars: small-molecule microarray, higher = more signal.
Assay [17] in a line: probe aShh binding to arrayed compounds – biochemical, biotinylated probe, 635/667 nm fluorescence, primary screen (AID 1114).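 Note: probe is biotin-labelled aShh protein from a stem cell growth factor screen; measures binding of labelled protein to compounds printed on the slide; score merges feature fluorescence at 667 nm with signal-to-noise.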 The settings on record: small-molecule microarray, higher = more signal.
A short description of assay [18]: probe aNog binding to arrayed compounds – biochemical, biotinylated probe, 635/667 nm fluorescence, primary screen (AID 1115).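 Note: probe is biotinylated aNog protein used at 0.15 µg/mL for 1 h at 4 C; z-score combines 667 nm fluorescence of each spot with its signal to noise.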 The settings on record: small-molecule microarray, higher = more signal.
The target in assay [19] is Torsin-1A-interacting protein 1 (Homo sapiens) (UniProt Q5JTV8). The experiment in a line: compound microarray binding of lysate hLAP1 – cell lysate, small-molecule microarray, COS7 lysate, 635/667 nm fluorescence, primary screen (AID 1116). The settings on record: 635 nm fluorescence, higher = more signal.
For assay [20], the target named is Alpha-bungarotoxin (Bungarus multicinctus) (UniProt P60615). Nature of the assay: compounds binding labelled alpha-BTX control protein – biochemical, small-molecule microarray, Alexa647 label, 635/667 nm fluorescence, artefact control for SMM control protein annotation, profiling panel (AID 1117). The settings on record: alpha-BTX-A647 binding fluorescence, higher = more signal.
Chain of Alpha-bungarotoxin (Bungarus multicinctus) (P60615 whole entry, looked up): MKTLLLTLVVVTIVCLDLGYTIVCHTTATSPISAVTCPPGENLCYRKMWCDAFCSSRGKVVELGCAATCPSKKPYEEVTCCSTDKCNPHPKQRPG

Chain of Fibroblast growth factor 10 (Homo sapiens) (O15520 whole entry, looked up): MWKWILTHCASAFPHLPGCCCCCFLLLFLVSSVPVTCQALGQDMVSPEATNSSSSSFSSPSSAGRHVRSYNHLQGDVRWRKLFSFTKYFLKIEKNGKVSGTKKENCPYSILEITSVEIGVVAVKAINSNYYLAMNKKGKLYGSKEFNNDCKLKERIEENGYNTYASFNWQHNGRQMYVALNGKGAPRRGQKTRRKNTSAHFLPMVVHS
Chain of Epidermal growth factor receptor (Homo sapiens) (P00533 whole entry, looked up): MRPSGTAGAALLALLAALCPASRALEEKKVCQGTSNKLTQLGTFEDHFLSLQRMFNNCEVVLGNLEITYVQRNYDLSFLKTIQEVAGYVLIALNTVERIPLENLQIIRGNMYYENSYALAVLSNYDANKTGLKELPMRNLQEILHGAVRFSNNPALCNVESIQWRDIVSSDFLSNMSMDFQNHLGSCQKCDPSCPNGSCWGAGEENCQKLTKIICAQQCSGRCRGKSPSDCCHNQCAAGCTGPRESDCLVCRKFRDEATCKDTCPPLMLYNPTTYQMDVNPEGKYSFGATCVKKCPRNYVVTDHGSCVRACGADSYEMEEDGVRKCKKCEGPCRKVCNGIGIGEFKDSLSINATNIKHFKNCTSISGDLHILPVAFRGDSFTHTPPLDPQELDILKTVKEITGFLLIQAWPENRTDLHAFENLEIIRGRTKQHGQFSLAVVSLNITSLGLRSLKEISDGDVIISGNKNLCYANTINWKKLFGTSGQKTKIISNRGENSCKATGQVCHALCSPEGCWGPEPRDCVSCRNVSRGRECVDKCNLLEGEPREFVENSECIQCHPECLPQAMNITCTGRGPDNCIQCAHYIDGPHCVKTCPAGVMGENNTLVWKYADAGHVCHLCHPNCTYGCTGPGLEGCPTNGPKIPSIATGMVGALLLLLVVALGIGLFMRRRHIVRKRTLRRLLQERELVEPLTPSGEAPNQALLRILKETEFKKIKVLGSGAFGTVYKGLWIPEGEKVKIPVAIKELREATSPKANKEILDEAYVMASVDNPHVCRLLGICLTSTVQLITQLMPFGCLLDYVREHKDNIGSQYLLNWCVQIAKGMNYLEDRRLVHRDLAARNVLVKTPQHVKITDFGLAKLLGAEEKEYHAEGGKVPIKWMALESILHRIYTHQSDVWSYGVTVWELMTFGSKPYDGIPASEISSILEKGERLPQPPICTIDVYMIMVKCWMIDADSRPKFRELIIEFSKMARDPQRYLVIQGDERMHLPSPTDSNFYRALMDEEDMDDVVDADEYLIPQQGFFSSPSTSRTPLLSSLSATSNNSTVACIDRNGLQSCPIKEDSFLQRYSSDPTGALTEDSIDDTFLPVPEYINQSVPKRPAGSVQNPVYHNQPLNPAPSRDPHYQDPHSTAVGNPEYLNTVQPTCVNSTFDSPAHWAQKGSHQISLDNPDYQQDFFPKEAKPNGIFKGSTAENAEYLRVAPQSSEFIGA
Chain of Torsin-1A-interacting protein 1 (Homo sapiens) (Q5JTV8 whole entry, looked up): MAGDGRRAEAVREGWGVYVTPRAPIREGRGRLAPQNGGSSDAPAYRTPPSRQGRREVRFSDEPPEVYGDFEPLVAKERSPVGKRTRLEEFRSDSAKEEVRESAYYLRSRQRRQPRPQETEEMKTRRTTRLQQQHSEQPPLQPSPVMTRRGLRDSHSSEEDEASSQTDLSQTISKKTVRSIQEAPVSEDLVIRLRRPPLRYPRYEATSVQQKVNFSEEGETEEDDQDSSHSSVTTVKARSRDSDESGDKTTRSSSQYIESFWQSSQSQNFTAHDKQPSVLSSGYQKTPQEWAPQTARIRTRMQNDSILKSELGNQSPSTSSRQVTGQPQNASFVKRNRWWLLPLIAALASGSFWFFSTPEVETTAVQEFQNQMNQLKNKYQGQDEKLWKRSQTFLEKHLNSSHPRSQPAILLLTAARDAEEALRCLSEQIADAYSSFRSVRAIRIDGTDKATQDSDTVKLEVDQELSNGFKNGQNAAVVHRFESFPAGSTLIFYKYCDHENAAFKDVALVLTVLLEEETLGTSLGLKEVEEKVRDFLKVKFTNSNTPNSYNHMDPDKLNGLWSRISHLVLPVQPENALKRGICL
Chain of Follistatin-related protein 3 (Homo sapiens) (O95633 whole entry, looked up): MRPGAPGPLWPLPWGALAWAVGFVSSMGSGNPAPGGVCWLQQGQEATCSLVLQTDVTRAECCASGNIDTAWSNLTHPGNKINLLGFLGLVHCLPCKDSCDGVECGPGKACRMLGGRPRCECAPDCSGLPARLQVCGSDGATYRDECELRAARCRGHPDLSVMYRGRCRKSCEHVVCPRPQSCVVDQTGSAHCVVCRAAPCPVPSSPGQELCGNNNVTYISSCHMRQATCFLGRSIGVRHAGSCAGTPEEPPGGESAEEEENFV
Chain of Dickkopf-related protein 1 (Homo sapiens) (O94907 whole entry, looked up): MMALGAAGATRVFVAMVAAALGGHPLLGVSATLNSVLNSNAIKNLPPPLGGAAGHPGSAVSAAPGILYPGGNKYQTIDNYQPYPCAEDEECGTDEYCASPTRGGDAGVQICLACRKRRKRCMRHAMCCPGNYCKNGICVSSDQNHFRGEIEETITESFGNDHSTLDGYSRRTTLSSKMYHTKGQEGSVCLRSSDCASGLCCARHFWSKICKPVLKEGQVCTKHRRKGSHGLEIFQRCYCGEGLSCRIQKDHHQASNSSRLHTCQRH
Chain of Left-right determination factor 2 (Homo sapiens) (O00292 whole entry, looked up): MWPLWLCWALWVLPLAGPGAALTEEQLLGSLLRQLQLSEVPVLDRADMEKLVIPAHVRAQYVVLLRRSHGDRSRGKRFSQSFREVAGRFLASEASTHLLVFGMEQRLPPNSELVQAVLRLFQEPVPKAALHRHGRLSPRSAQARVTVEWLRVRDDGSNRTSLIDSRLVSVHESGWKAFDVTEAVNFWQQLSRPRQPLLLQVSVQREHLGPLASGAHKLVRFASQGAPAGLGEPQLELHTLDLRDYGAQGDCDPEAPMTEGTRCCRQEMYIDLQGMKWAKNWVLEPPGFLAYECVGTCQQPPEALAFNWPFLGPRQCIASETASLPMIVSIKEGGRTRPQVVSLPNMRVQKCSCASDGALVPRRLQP

For `CCOC(=O)C[C@H]1[C@H](OC(=O)c2ccc(-c3ccccc3)cc2)[C@@H](NC(=O)CC(C)C)c2cc(OCCCO)ccc2N1C(=O)c1ccccc1`, the composite z-score in [1] is 0.166; in assay [2], 0.148; in assay [3], -0.0525; in assay [5], 0.418; in assay [6], -0.106; in assay [7], -0.101. The composite z-score in assay [8] stood at 0.648; in assay [9] it was 0.455; in assay [10] it was 0.214; in assay [11], 1.07; in [13], 0.0613; in [14] it was 0.232. In addition, the composite z-score in [15] was 0.462; in assay [16], -0.0718; in [17] it was -0.2; in assay [18], -0.1; in assay [19], 0.266; in [20], 0.198. Moreover, the values for the z-score in [4] and in assay [12] were -0.493 (inactive) and -1.96, respectively.

Consider `O=C1C2C=CC(C(O)c3cccc(O)c3)N(Nc3ccccc3)C2C(=O)N1c1ccccc1` (stereo not given), for which the composite z-score in assay [1] was -0.131; in assay [2], 0.305; in [3], 0.272; in assay [5], 0.134; in assay [6] it was -0.194; in assay [7], 0.112. In addition, the composite z-score in [8] is -0.0752; in assay [9] it was -0.347; in [10], 0.959; in [11], 0.752; in [13], -0.0995; in [14] it was 0.46. For the same compound, the composite z-score in assay [15] came out at 0.16; in [16], 0.0077; in [17], 0.398; in assay [18], 0.496; in assay [19] it was 0.539; in assay [20], 0.546. For the same compound, the z-score in [4] was -0.664 (inactive); in assay [12], -0.424.

`CCOC(=O)C[C@H]1[C@H](OC(=O)c2ccccc2-c2ccccc2)[C@@H](NC(=O)c2ccc3ccccc3n2)c2cc(OCCCO)ccc2N1C(=O)c1ccccc1`: the composite z-score in assay [1] is 0.459; in [2], -0.269; in assay [3], -0.46; in assay [5], 0.526; in assay [6] it was 0.45; in [7], 0.575. Besides, the composite z-score in assay [8] is 0.581; in [9], 0.499; in assay [10], 0.0428; in assay [11] it was 1.29; in assay [13] it was 0.487; in [14] it was -0.0187. Besides, the composite z-score in assay [15] is -0.457; in assay [16], -0.0519; in assay [17] it was -0.248; in assay [18] it was -0.347; in [19], 0.291; in assay [20], 0.414. Also, the z-score was -0.407 (inactive) in assay [4] and -1.7 in assay [12].

As for `O=C1N[C@@H](Cc2ccccc2)C(=O)N2[C@@H]1C[C@@H](C(=O)O)[C@H]2c1ccc(O)cc1`, the composite z-score in assay [1] was determined as 1.31; in assay [2], 0.731; in assay [3] it was 0.707; in [5] it was 0.727; in [6], 0.86; in assay [7] it was 0.315. The composite z-score in [8] is 1.45; in [9], 1.63; in assay [10], 0.853; in [11], 0.436; in assay [13] it was 0.572; in [14] it was 0.58. For the same compound, the composite z-score in assay [15] is -0.661; in [16], 0.0718; in [17], 0.0711; in assay [18], -0.0382; in [19], 0.466; in [20], 0.431. The values for the z-score in assay [4] and in assay [12] were -0.485 (inactive) and 2.57, respectively.

Consider `C=CCN1C(=O)[C@]2(O[C@H](CCO)[C@@H]([Si](C)(C)c3ccc(OC)cc3)[C@@H]2C)c2cc(N3C(=O)COc4ccccc43)ccc21`, for which the composite z-score in assay [1] was 0.529; in assay [2], -0.113; in assay [3] it was 0.33; in assay [5], 0.74; in [6], 0.195; in assay [7], 0.0364. Besides, the composite z-score in [8] is 0.4; in [9], -0.207; in assay [10] it was 0.378; in [11] it was 1.32; in assay [13] it was 0.181; in assay [14] it was 0.966. Besides, the composite z-score in assay [15] is 0.325; in assay [16] it was -0.0134; in [17], -0.0858; in assay [18], 0.0599; in [19] it was -0.0988; in assay [20] it was 0.429. Moreover, the z-score in assay [4] was -3.03 (inactive); in assay [12], -5.2.
